Measured values from ChEMBL document CHEMBL3988442, “University of Dundee, Small-Polar-MMV Screening Library” (2021).

Tested on: Trypanosoma cruzi
Test: Trypanosoma cruzi phosphomannomutase and mannose-1-phosphate guanylyltransferase assay
Type: functional
Parameters: scale not given: direction of the effect not stated beside the values
Details: 10 µM

| SMILES | Percent Effect |
| --- | --- |
| Cc1cccc(CN2C(=O)CCC23CCN(Cc2cccn2C)CC3)n1 | -0.75% |
| CCC(=O)N1CCCC1c1nccnc1Nc1nc(C)cc(C)n1 (centres undefined) | 0.789% |
| CNc1cncc(C2CCCN2Cc2c[nH]cn2)n1 (centres undefined) | -4.14% |
| Cc1cc(C)n(CC2CN(Cc3nc(-c4ccco4)no3)CCO2)n1 (centres undefined) | 5.78% |
| CCCc1nc(C)c(C(=O)NCCN2CCN(CC)CC2)s1 | 0.56% |
| Fc1cnc(N2CCOCC3(CCCN(c4nncs4)C3)C2)nc1 (centres undefined) | -2.63% |
| O=C(c1ccccn1)N1Cc2nccn2CC(CN2CCOCC2)C1 (centres undefined) | -2.63% |
| COC(=O)c1cccn1C1CCN(Cc2ccccc2)CC1 | 2.05% |
| CCOC1CCCN(C(=O)c2sccc2-n2cnnn2)C1 (centres undefined) | 8.73% |
| CN(C)CC1CN(Cc2coc(-c3ccccc3Cl)n2)CCO1 (centres undefined) | -2.41% |
| CCc1cc(O)nc(C2CCCN2C(=O)c2cccnc2)n1 (centres undefined) | -6.71% |
| CC(Cn1cccn1)NC(=O)Cc1cccs1 (centres undefined) | 3.41% |
| COc1ccc(F)cc1C(=O)N(C)Cc1cc(C)on1 | -1.22% |
| CNc1cc(N2CCCC2CNCc2cnc(C)cn2)ncn1 (centres undefined) | 1.78% |
| CN(Cc1ccco1)[C@@H]1CN(Cc2ccc(F)cc2)C[C@@H]2CCCO[C@@H]21 | -5.16% |
| CC(C)(O)CN1CCN(C(=O)c2cccnc2O)CC1 | 7.98% |
| O=C(N1CCCC1)N1CCC2(CCCN(CCOc3ccccc3)C2)C1 (centres undefined) | -2.63% |
| CC(C(=O)N1CCCC1)N1CCC(c2nccn2Cc2cscn2)CC1 (centres undefined) | -3.4% |
| Cc1ccc(NC2CCN(C(=O)c3cccc4ncccc34)CC2)nn1 | -0.803% |
| COc1cc(CNCc2ccc(NC(=O)NC(C)C)cc2)cc(OC)c1 | 6.9% |

| SMILES | Percent Effect |
| --- | --- |
| O=C(c1cnco1)N1CCCC(Cc2nccs2)C1 (centres undefined) | 0.395% |
| CCS(=O)(=O)N(C)CC(=O)Nc1ccc(Br)cn1 | -0.402% |
| Cn1cc(NC(=O)N2CCC(c3ccccc3)CC2)ccc1=O | 8.92% |
| Cc1ncc(S(C)(=O)=O)c(C2CCCNC2)n1 (centres undefined) | -2.81% |
| COC(=O)COc1cccc(NS(=O)(=O)c2cc(C(=O)O)cs2)c1 | 4.41% |
| CC(C)c1cc(N2CCN(c3ccc(O)cc3)CC2)n2nccc2n1 | -0.873% |
| CC(=O)NC1CCCN(C(=O)NCc2cccnc2-n2cccn2)C1 (centres undefined) | -6.22% |
| Cc1noc(C)c1CN(C)C(=O)NC1CCN(c2ncccn2)CC1 | 11.7% |
| FC(F)(F)Cn1ccnc1CN1CCCC1c1noc(C2CC2)n1 (centres undefined) | -3.01% |
| NC[C@H]1CC[C@H](C(NC(=O)c2ccccc2)c2ccccn2)CC1 (some centres undefined) | 4.54% |
| CCc1nc(C2CCCN2C(=O)CCCn2cccn2)no1 (centres undefined) | 4.66% |
| CN(C)CC1CN(Cc2nnc(-c3ccccc3Cl)o2)CCO1 (centres undefined) | -2.81% |
| c1csc(-c2nc(CN3CCn4c(nnc4C4CC4)C3)co2)c1 | -3.41% |
| CCNC(=O)[C@@H]1C[C@H](NC(=O)Cc2ccsc2)CN1Cc1ccc(C)o1 | 9.02% |
| CCOc1ncccc1NC(=O)NC1CCCN(c2ncccn2)C1 (centres undefined) | 4.66% |
| CC(=O)N1CCCC1c1csc(Nc2cnccn2)n1 (centres undefined) | -5.33% |
| CCOC1COC2(CCN(S(=O)(=O)c3cccc(F)c3)CC2)C1 (centres undefined) | -7.3% |
| O=c1c2ccccc2nc2n1C(CSc1ccc(Cl)cc1Cl)CN2 (centres undefined) | -1.31% |
| c1ccc(OC2CCCC2)c(CNC2CCc3ncnn3C2)c1 (centres undefined) | 5.35% |
